Activity calls are given as the source filed them. Unless noted, the rule behind the calls is not given here.
Legend:
[1] = HepG2 liver cancer cell viability effects, profiling panel, resazurin fluorescence, 24 h, PK04 Diversity Set (AID 1172); conditions: higher = more signal
[2] = basal S. cerevisiae growth modulation, no modifier, primary screen, OD600, strain BY4716, 24 h, basal condition (AID 1173); conditions: OD600, 24 h, higher = more signal, called active from +8 up or from −8 down
[3] = MM1S myeloma cell viability, profiling panel, resazurin fluorescence, basal, 24 h, PK04 Diversity Set (AID 1174); conditions: higher = more signal, called active from +8 up or from −8 down;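 note: MM1S multiple myeloma cell line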
[4] = molecular target: Dihydroorotate dehydrogenase (quinone), mitochondrial (Plasmodium falciparum (isolate 3D7)) (UniProt Q08210); test: PfDHODH enzyme inhibitors, primary screen, biochemical, C-terminal His tag, absorbance 600 nm (AID 1175); conditions: DCIP absorbance 600 nm, higher = more signal, called active from +8 up or from −8 down;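 note: recombinant parasite enzyme with a five histidine tag at its C terminus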
Chain of Dihydroorotate dehydrogenase (quinone), mitochondrial (Plasmodium falciparum (isolate 3D7)) (Q08210 whole entry, looked up): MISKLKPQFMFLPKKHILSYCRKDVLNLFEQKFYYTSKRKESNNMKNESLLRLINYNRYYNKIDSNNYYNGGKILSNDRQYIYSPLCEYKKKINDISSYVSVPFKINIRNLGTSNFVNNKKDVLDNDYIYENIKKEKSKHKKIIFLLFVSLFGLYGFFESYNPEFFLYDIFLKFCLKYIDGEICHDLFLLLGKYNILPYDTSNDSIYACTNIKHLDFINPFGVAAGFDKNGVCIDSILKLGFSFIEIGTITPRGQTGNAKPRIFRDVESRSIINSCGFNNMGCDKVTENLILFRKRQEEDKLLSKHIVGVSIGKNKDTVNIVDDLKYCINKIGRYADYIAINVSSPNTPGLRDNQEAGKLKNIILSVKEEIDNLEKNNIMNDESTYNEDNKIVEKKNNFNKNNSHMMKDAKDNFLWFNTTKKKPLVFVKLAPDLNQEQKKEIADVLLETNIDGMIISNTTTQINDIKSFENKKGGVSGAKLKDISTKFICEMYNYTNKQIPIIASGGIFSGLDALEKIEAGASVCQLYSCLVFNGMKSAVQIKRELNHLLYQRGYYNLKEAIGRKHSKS

[5] = P. aeruginosa biofilm formation inhibitors, primary screen, strain PAO1, LB-PBS medium, absorbance 600 nm (AID 1176); conditions: P. aeruginosa PAO1 growth/biofilm, A600, 12 h; higher = more signal
[6] = S. cerevisiae RM11-1a growth modifiers, primary screen, strain RM11-1a, OD600, basal, 24 h (AID 1177); conditions: OD600, 24 h, higher = more signal, called active from +8 up or from −8 down;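 note: cultures grown under basal conditions with no added stressor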
[7] = E. coli acrAB mutant growth effects, primary screen, E. coli filamentation inducers, strain DRC39, OD650, 24 h (AID 1178); conditions: higher = more signal, called active from +8 up or from −8 down;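 note: growth measured as culture turbidity by optical density at 650 nm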
[8] = E. coli acrAB mutant growth effects, primary screen, E. coli filamentation inducers, strain DRC39, OD650, 48 h (AID 1179);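 note: screen aims at cell division blockers that make cells filament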; conditions: E. coli DRC39 delta-acrAB growth, higher = more signal, called active from +8 up or from −8 down
[9] = RPMI8226 myeloma cell viability, profiling panel, resazurin fluorescence, basal, 24 h, PK04 Diversity Set (AID 1180); conditions: higher = more signal;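 note: RPMI8826 multiple myeloma cell line at 5000 cells per well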
[10] = molecular target: E3 ubiquitin-protein ligase XIAP (Homo sapiens) (UniProt P98170); test: XIAP binders, primary screen, biophysical, small-molecule microarray, fluorescence 635 nm (AID 1181); conditions: small-molecule microarray binding, higher = more signal;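 note: score merges 667 nm emission and signal to noise over triplicate slides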
Chain of E3 ubiquitin-protein ligase XIAP (Homo sapiens) (P98170 whole entry, looked up): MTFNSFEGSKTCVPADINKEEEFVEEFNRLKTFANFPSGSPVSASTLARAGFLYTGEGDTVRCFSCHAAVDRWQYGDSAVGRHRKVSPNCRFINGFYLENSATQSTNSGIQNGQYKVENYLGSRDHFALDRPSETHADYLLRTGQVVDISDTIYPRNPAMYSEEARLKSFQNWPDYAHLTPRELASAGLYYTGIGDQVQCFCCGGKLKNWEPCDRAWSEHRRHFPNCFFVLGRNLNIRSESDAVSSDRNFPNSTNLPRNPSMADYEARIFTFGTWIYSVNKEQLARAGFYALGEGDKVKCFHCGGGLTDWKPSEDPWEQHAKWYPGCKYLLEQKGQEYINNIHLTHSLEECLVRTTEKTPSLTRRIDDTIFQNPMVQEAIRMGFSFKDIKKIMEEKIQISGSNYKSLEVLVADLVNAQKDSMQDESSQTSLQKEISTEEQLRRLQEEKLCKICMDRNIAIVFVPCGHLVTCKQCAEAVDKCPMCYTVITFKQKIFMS

[11] = system: XIP peptide (Xip251-270) binding; test: small-molecule binders of XIP peptide, primary screen, biochemical, small-molecule microarray, fluorescence 635/667 nm, 0.1 µg/mL protein (AID 1182); conditions: fluorescent protein binding, 635 nm, higher = more signal, called active from +8 up or from −8 down
XIP peptide (Xip251-270) = test: small-molecule binders of XIP peptide, primary screen, biochemical, small-molecule microarray, fluorescence 635/667 nm, 0.5 µg/mL protein (AID 1183); conditions: small-molecule microarray binding, fluorescence 635 nm; higher = more signal
[12] = Plasmodium falciparum growth inhibition, primary screen, strain 3D7, DAPI fluorescence, 100 nL (AID 1184);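 note: parasites grown inside human red blood cells in medium with human serum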; conditions: P. falciparum 3D7 growth, 3 d, higher = more signal
[13] = molecular target: Homeobox protein Hox-A13 (Mus musculus) (UniProt Q62424); test: inhibitors of HoxA13-DNA binding, primary screen, biochemical, fluorescence polarization, labeled oligonucleotide (AID 1185); conditions: 15 min, higher = more signal, called active from +8 up or from −8 down
Chain of Homeobox protein Hox-A13 (Mus musculus) (Q62424 whole entry, looked up): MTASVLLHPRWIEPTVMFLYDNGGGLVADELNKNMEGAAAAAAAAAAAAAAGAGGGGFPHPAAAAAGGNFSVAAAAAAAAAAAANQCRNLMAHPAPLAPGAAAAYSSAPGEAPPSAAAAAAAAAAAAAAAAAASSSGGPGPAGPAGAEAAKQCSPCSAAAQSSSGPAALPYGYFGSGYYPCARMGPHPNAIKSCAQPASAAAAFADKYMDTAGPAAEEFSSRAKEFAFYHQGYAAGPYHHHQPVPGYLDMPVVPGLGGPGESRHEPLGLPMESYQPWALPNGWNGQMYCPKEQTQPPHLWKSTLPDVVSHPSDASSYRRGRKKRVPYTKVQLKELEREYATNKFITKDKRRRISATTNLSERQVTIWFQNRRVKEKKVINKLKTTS

[14] = inhibitors of hydroxyurea-induced Chk1 phosphorylation, primary screen, imaging, HeLa, phospho-Chk1 antibody, percent positive cells (AID 1186); conditions: hydroxyurea-induced phospho-Chk1 immunofluorescence imaging, higher = more signal
[15] = inhibitors of hydroxyurea-induced Chk1 phosphorylation, primary screen, imaging, HeLa, phospho-Chk1 nuclear intensity (AID 1187); conditions: hydroxyurea-induced phospho-Chk1 immunofluorescence imaging, higher = more signal

SMILES	z-score [1]	z-score [2]	z-score [3]	composite z-score [4]	z-score [5]	z-score [6]	z-score [7]	z-score [8]	z-score [9]	composite z-score [10]	composite z-score [11]	composite z-score (XIP peptide (Xip251-270))	z-score [12]	z-score [13]	z-score [14]	z-score [15]
C=CC[C@@]12N=C(c3ccc(OCCCO)cc3)O[C@@H]1c1ccccc1N(Cc1ccccc1)C2=O	0.157	-0.848 (inactive)	-2.58 (inactive)	-0.162 (inactive)	0.469 (inactive)	0.632 (inactive)	1.48 (inactive)	0.666 (inactive)	-2.37	0.322	0.799 (inactive)	0.797	-2.42	-2.23 (inactive)	0.0198 (inactive)	0.552 (inactive)
CCN(CC)c1ccc(N2CC=CC34O[C@@H]5C=CCOC(=O)[C@@H]5[C@H]3C(=O)N(CCO)[C@@H]4C2=O)cc1 (stereo partly drawn)	0.534	-0.0592 (inactive)	0.762 (inactive)	-0.675 (inactive)	-0.978 (inactive)	0.964 (inactive)	1.15 (inactive)	1.36 (inactive)	0.828	0.147	-0.228 (inactive)	-1.29	0.738	-4.9 (inactive)	-0.52 (inactive)	-0.456 (inactive)
COCCOC(=O)N1C(=O)[C@@]2(c3cc(C#CCC(C(=O)OC)C(=O)OC)ccc31)[C@H](C(=O)N1CCc3cc(OC)c(OC)cc3C1)[C@H]1C(=O)O[C@H](c3ccccc3)[C@H](c3ccccc3)N1[C@@H]2c1ccc(O)cc1	0.227	0.541 (inactive)	-0.0494 (inactive)	-0.0728 (inactive)	-0.0757 (inactive)	1.34 (inactive)	0.992 (inactive)	0.199 (inactive)	-0.888	-0.0034	0.596 (inactive)	0.676	-2.02	-1.46 (inactive)	0.182 (inactive)	0.424 (inactive)
C=CCC(OC(C)=O)[C@@H]1[C@@H](N(Cc2cccc3ccccc23)C(=O)c2cccc3ccccc23)c2cc(OCCCO)ccc2N1C(=O)Cc1ccc2ccccc2c1 (stereo partly drawn)	0.414	-0.599 (inactive)	-0.41 (inactive)	-0.373 (inactive)	-0.723 (inactive)	-0.0264 (inactive)	0.632 (inactive)	0.334 (inactive)	-0.0924	0.452	0.457 (inactive)	-0.716	-1.35	-2.12 (inactive)	0.233 (inactive)	0.42 (inactive)
C=CCN1C(=O)[C@]2(O[C@H](CCn3cc([C@H](O)c4ccccc4)nn3)[C@@H]([Si](C)(C)c3ccc(OC)cc3)[C@@H]2C)c2cc(N3C(=O)c4cccc5cccc3c45)ccc21	-1.1	0.0523 (inactive)	-2.78 (inactive)	0.739 (inactive)	1.69 (inactive)	0.88 (inactive)	0.908 (inactive)	0.591 (inactive)	-3.61	0.0435	0.767 (inactive)	0.312	-2.75	-3.64 (inactive)	-0.65 (inactive)	-0.164 (inactive)
CC(C)[Si](C#CCCCC#N)(O[C@H](c1ccccc1)c1cn([C@H](C)c2ccccc2)nn1)C(C)C	0.592	-1.06 (inactive)	0.181 (inactive)	0.31 (inactive)	0.559 (inactive)	-0.802 (inactive)	-0.708 (inactive)	-0.482 (inactive)	0.409	0.172	-0.301 (inactive)	0.415	-0.133	-0.445 (inactive)	-0.228 (inactive)	-0.174 (inactive)
COC(=O)[C@@]1(Cc2ccc(F)cc2)[C@H]2c3cc(C(=O)N(C)C)n(CCn4cc([N+](=O)[O-])nc4C)c3C[C@H]2CN1C(=O)c1ccccc1	-1.02	1.94 (inactive)	-1.05 (inactive)	-0.165 (inactive)	0.122 (inactive)	0.502 (inactive)	-0.984 (inactive)	-0.566 (inactive)	-0.801	0.267	0.128 (inactive)	0.5	0.653	-2.06 (inactive)	0.581 (inactive)	0.197 (inactive)
NC(=O)NCC#Cc1ccc2c(c1)[C@]1(C(=O)N2)[C@H](C(=O)Nc2nc3ccccc3s2)[C@H]2C(=O)O[C@H](c3ccccc3)[C@H](c3ccccc3)N2[C@@H]1c1ccc(OCCO)cc1	1.1	1.12 (inactive)	0.365 (inactive)	-0.396 (inactive)	3.99 (inactive)	1.27 (inactive)	0.426 (inactive)	-0.221 (inactive)	-0.271	0.013	-0.165 (inactive)	-0.913	-0.245	0.217 (inactive)	0.287 (inactive)	0.68 (inactive)

Source: PubChem BioAssay
